Measurements reported in PubChem BioAssay AID1159580 (chemical genetic matrix, 2015).
In all, about 5,500 compounds went through this assay and about 2,000 (36%) were called active. Another 18% or so got no clear call; they are omitted. Rule as the data show it: active = normalized growth mostly below about 0.91 (no sharp cut-off); inconclusive = no clear call, values can overlap the other calls; inactive = mostly above about 0.92. The list shows a part of the results.

Experiment: chemical genetic growth profiling, strain panel (AID 1159580);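 also: tested at 20 µM; growth read once vehicle control cultures reached saturation at 30 °C; 1 = growth at the plate median or of vehicle wells; lower values mean less growth of the strain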
Conditions: growth OD
[1] = S. cerevisiae deletion strains, locus YBR021W, strain FUR4, stronger effect = lower value
[2] = S. cerevisiae deletion strains, locus YBR229C, strain ROT2, stronger effect = lower value
[3] = S. cerevisiae deletion strains, locus YCL029C, strain bik1, stronger effect = lower value
[4] = S. cerevisiae deletion strains, locus YDL035C, strain GPR1, stronger effect = lower value
[5] = S. cerevisiae deletion strains, locus YDL074C, strain BRE1, stronger effect = lower value
[6] = S. cerevisiae deletion strains, locus YDL101C, strain DUN1, stronger effect = lower value
[7] = S. cerevisiae deletion strains, locus YDL185W, strain tfp1, stronger effect = lower value
[8] = S. cerevisiae deletion strains, locus YDL192W, strain arf1, stronger effect = lower value
[9] = S. cerevisiae deletion strains, locus YDR101C, strain arx1, stronger effect = lower value
[10] = S. cerevisiae deletion strains, locus YDR162C, strain NBP2, stronger effect = lower value
[11] = S. cerevisiae deletion strains, locus YDR318W, strain mcm21, stronger effect = lower value
[12] = S. cerevisiae deletion strains, locus YDR388W, stronger effect = lower value
[13] = S. cerevisiae deletion strains, locus YDR502C, strain sam2, stronger effect = lower value
[14] = S. cerevisiae deletion strains, locus YEL061C, strain CIN8, stronger effect = lower value
[15] = S. cerevisiae deletion strains, locus YER110C, stronger effect = lower value
[16] = S. cerevisiae deletion strains, locus YER155C, strain BEM2, stronger effect = lower value
[17] = S. cerevisiae deletion strains, locus YER167W, strain BCK2, stronger effect = lower value
[18] = S. cerevisiae deletion strains, locus YGL078C, strain dbp3, stronger effect = lower value
[19] = S. cerevisiae deletion strains, locus YGL086W, strain mad1, stronger effect = lower value
[20] = S. cerevisiae deletion strains, locus YGL248W, strain PDE1, stronger effect = lower value
[21] = S. cerevisiae deletion strains, locus YGR135W, strain pre9, stronger effect = lower value
[22] = S. cerevisiae deletion strains, locus YGR229C, strain SMI1, stronger effect = lower value
[23] = S. cerevisiae deletion strains, locus YGR252W, strain gcn5, stronger effect = lower value
[24] = S. cerevisiae deletion strains, locus YHR030C, strain SLT2, stronger effect = lower value
[25] = S. cerevisiae deletion strains, locus YHR079C, strain IRE1 (second series), stronger effect = lower value
[26] = S. cerevisiae deletion strains, locus YHR094C, strain hxt1, stronger effect = lower value
[27] = S. cerevisiae deletion strains, locus YHR129C, strain ARP1, stronger effect = lower value
[28] = S. cerevisiae deletion strains, locus YHR200W, strain rpn10, stronger effect = lower value
[29] = S. cerevisiae deletion strains, locus YIL066C, strain RNR3, stronger effect = lower value
[30] = S. cerevisiae deletion strains, locus YIL073C, strain SPO22, stronger effect = lower value
[31] = S. cerevisiae deletion strains, locus YIL125W, strain kgd1, stronger effect = lower value
[32] = S. cerevisiae deletion strains, locus YIR030C, strain dcg1, stronger effect = lower value
[33] = S. cerevisiae deletion strains, locus YJL095W, strain BCK1, stronger effect = lower value
[34] = S. cerevisiae deletion strains, locus YJL134W, strain LCB3, stronger effect = lower value
[35] = S. cerevisiae deletion strains, locus YJL168C, strain set2, stronger effect = lower value
[36] = S. cerevisiae deletion strains, locus YJL187C, strain SWE1 (second series), stronger effect = lower value
[37] = S. cerevisiae deletion strains, locus YJR043C, strain POL32, stronger effect = lower value
[38] = S. cerevisiae deletion strains, locus YKL009W, strain mrt4, stronger effect = lower value
[39] = S. cerevisiae deletion strains, locus YKL085W, strain MDH1 (second series), stronger effect = lower value
[40] = S. cerevisiae deletion strains, locus YKL085W, strain MDH1, stronger effect = lower value
[41] = S. cerevisiae deletion strains, locus YKR001C, strain vps1, stronger effect = lower value
[42] = S. cerevisiae deletion strains, locus YLR039C, strain RIC1, stronger effect = lower value
[43] = S. cerevisiae deletion strains, locus YLR058C, strain SHM2, stronger effect = lower value
[44] = S. cerevisiae deletion strains, locus YLR102C, strain apc9, stronger effect = lower value
[45] = S. cerevisiae deletion strains, locus YLR262C, strain YPT6, stronger effect = lower value
[46] = S. cerevisiae deletion strains, locus YLR268W, strain sec22, stronger effect = lower value
[47] = S. cerevisiae deletion strains, locus YLR330W, strain CHS5, stronger effect = lower value
[48] = S. cerevisiae deletion strains, locus YLR342W, strain FKS1 (second series), stronger effect = lower value
[49] = S. cerevisiae deletion strains, locus YLR371W, strain rom2, stronger effect = lower value
[50] = S. cerevisiae deletion strains, locus YLR418C, strain cdc73, stronger effect = lower value
[51] = S. cerevisiae deletion strains, locus YML016C, strain PPZ1, stronger effect = lower value
[52] = S. cerevisiae deletion strains, locus YML032C, strain rad52, stronger effect = lower value
[53] = S. cerevisiae deletion strains, locus YML124C, strain tub3, stronger effect = lower value
[54] = S. cerevisiae deletion strains, locus YMR078C, strain ctf18, stronger effect = lower value
[55] = S. cerevisiae deletion strains, locus YMR223W, strain ubp8, stronger effect = lower value
[56] = S. cerevisiae deletion strains, locus YMR307W, strain GAS1, stronger effect = lower value
[57] = S. cerevisiae deletion strains, locus YNL067W, strain RPL9B, stronger effect = lower value
[58] = S. cerevisiae deletion strains, locus YNL233W, strain BNI4, stronger effect = lower value
[59] = S. cerevisiae deletion strains, locus YNL250W, strain rad50, stronger effect = lower value
[60] = S. cerevisiae deletion strains, locus YNL271C, strain bni1, stronger effect = lower value
[61] = S. cerevisiae deletion strains, locus YNL298W, strain CLA4, stronger effect = lower value
[62] = S. cerevisiae deletion strains, locus YNL307C, strain MCK1, stronger effect = lower value
[63] = S. cerevisiae deletion strains, locus YNL322C, strain KRE1, stronger effect = lower value
[64] = S. cerevisiae deletion strains, locus YNR052C, strain pop2, stronger effect = lower value
[65] = S. cerevisiae deletion strains, locus YOL012C, strain htz1
[66] = S. cerevisiae deletion strains, locus YOL147C, strain pex11, stronger effect = lower value
[67] = S. cerevisiae deletion strains, locus YOR061W, strain CKA2, stronger effect = lower value
[68] = S. cerevisiae deletion strains, locus YOR069W, strain VPS5, stronger effect = lower value
[69] = S. cerevisiae deletion strains, locus YOR136W, strain idh2, stronger effect = lower value
[70] = S. cerevisiae deletion strains, locus YOR144C, strain elg1, stronger effect = lower value
[71] = S. cerevisiae deletion strains, locus YOR184W, strain ser1, stronger effect = lower value
[72] = S. cerevisiae deletion strains, locus YOR316C, strain cot1, stronger effect = lower value
[73] = S. cerevisiae deletion strains, locus YPR119W, strain clb2, stronger effect = lower value
[74] = S. cerevisiae deletion strains, locus YPR141C, strain kar3, stronger effect = lower value
[75] = S. cerevisiae deletion strains, locus YPR163C, strain tif3, stronger effect = lower value
[76] = S. cerevisiae deletion strains, locus YPR167C, strain met16, stronger effect = lower value
[77] = S. cerevisiae deletion strains, strain wtn01, stronger effect = lower value
[78] = S. cerevisiae strains, strain wild type, stronger effect = lower value

Measured: normalized growth

COC(=O)c1c(C)c2c(c(C)c1OC)OC(=O)c1c(C)c(Cl)c(OC)c(Cl)c1O2
inactive: [1] 0.99 | [2] 1.01 | [3] 1.02 | [4] 1.03 | [5] 1.04 | [6] 1.02 | S. cerevisiae deletion strains, locus YDL134C, strain PPH21, stronger effect = lower value 1.01 | [7] 1.01 | [8] 1.02 | [9] 1 | S. cerevisiae deletion strains, locus YDR150W, strain NUM1, stronger effect = lower value 1.02 | [10] 1.03 | [11] 1.02 | [12] 1.02 | [13] 1.03 | [14] 1.01 | [15] 1.02 | [16] 0.998 | [17] 1.03 | [18] 1.01 | [19] 1.03 | [20] 1.01 | [21] 1.03 | [22] 1.06 | [23] 1.01 | [24] 1.02 | [25] 1.01 | [26] 1.02 | [27] 1.01 | [28] 1.02 | [29] 1.04 | [30] 1.09 | [31] 1.01 | [32] 1.01 | [33] 1.04 | [34] 1.01 | [35] 1.02 | [36] 1.03 | [37] 1.03 | S. cerevisiae deletion strains, locus YKL068W, stronger effect = lower value 1.04 | [41] 1.01 | [42] 1.06 | [43] 1.02 | [44] 1.01 | [45] 1.07 | [46] 1.02 | [47] 1.02 | [48] 1.05 | [49] 1.01 | [50] 1.03 | [51] 1.01 | [52] 1.01 | [53] 1.04 | [54] 1.01 | [55] 1.02 | [56] 1.04 | [57] 1.02 | S. cerevisiae deletion strains, locus YNL128W, strain TEP1, stronger effect = lower value 1.04 | [58] 1.02 | [59] 1.04 | [60] 1.02 | [61] 1.02 | [62] 1.01 | [63] 1.02 | [64] 1.02 | [65] 0.795 | [66] 1.01 | [67] 1.01 | [68] 1.01 | [69] 1.02 | [70] 1.01 | [71] 1.02 | [72] 1.02 | S. cerevisiae deletion strains, locus YPL055C, strain LGE1, stronger effect = lower value 1.04 | [73] 1.01 | [74] 1.02 | [75] 1.01 | [76] 1.02 | [77] 1.01 | [78] 1.02
active: [38] 1.37 [resistant] | [39] 1.23 [resistant] | [40] 1.23 [resistant]

CC(=O)Oc1c(Cl)c(C)c2c(c1Cl)OC(=O)c1c(C)c(Cl)c(OC(C)=O)c(Cl)c1O2
active: S. cerevisiae deletion strains, locus YAL013W, strain DEP1, stronger effect = lower value 0.895 | [1] 0.851 | [3] 0.853 | [8] 0.825 | [9] 0.883 | [10] 0.799 | [13] 0.878 | [16] 0.91 | [18] 0.856 | [19] 0.899 | [22] 0.65 | [23] 0.693 | [38] 0.678 | [39] 1.39 [resistant] | [40] 1.39 [resistant] | [41] 0.682 | [46] 0.847 | [50] 0.756 | [52] 0.853 | [55] 0.886 | [57] 0.846 | S. cerevisiae deletion strains, locus YNL153C, strain GIM3, stronger effect = lower value 0.858 | [61] 0.866 | [62] 0.771 | [64] 0.754 | [66] 0.916 | [70] 0.903 | [71] 0.652 | [75] 0.736 | [77] 0.856
inactive: [2] 1.02 | [4] 0.86 | [5] 0.79 | [6] 0.946 | [7] 1 | [11] 0.946 | [12] 0.932 | [14] 1.02 | [15] 0.992 | [17] 0.985 | [20] 0.926 | [21] 0.912 | [24] 0.922 | [25] 1.01 | [26] 1.01 | [27] 0.925 | [28] 0.966 | [29] 0.965 | [30] 1.03 | [31] 1.02 | [32] 0.934 | [33] 0.802 | [34] 1.04 | [35] 1.01 | [36] 0.913 | [37] 0.921 | [42] 0.715 | [43] 0.967 | [44] 1.01 | [45] 0.642 | [47] 0.922 | [48] 0.828 | [49] 1.01 | [51] 1.02 | [53] 1.02 | [54] 0.985 | [56] 0.613 | [58] 0.934 | [59] 0.98 | [60] 0.993 | [63] 1.02 | S. cerevisiae deletion strains, locus YOL006C, strain TOP1, stronger effect = lower value 0.734 | [65] 1.44 | [67] 0.988 | [68] 0.972 | [69] 0.976 | [72] 1.01 | [73] 1.01 | [74] 1.07 | [76] 0.942 | [78] 0.977
